Assay results from PubChem BioAssay.
For part of these data: Potency and affinity values are given separately. Active and inactive are the calls of the source.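 The calls were made as follows, unless noted: active = calcium signal cut by more than 3 SD below the full-agonist control yet still positive, in both repeats and the earlier primary screen; inactive = the rest.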

Experiments:
[1] = test system: TRPC4 beta (transient receptor potential cation channel C4), mouse; assay: TRPC4 cation channel opening, retest – cell-based, Fluo4 calcium, HEK293 TRPC4beta/mu-opioid, duplicates, 10 µM, confirmation (AID 2426;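 active = fluorescence ratio normalized to control raised more than 50% in primary screen plus both repeat runs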); settings: Fluo4 calcium fluorescence, at 10 µM; stronger effect = higher value
[2] = test system: transient receptor potential cation channel C4 beta (TRPC4), mouse; assay: TRPC4 cation channel opening, second retest – cell-based, second round, Fluo4, HEK293 TRPC4beta/mu-opioid, 1 µM, confirmation (AID 2461;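 active = primary screen active and over 50% activation in each of two duplicate runs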); settings: Fluo4 calcium fluorescence, at 1 µM; stronger effect = higher value
[3] = test system: TRPC4 (transient receptor potential cation channel C4 beta), mouse; assay: potentiation of DAMGO EC20 TRPC4 response – cell-based, second round, Fluo-4, HEK293 TRPC4beta/mu-opioid, 1 µM, confirmation (AID 2554;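 active = primary screen hit whose fluorescence ratio, in both repeats, exceeds the weak agonist control mean by 3 SD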); settings: DAMGO EC20, Fluo-4 calcium flux, at 1 µM; stronger effect = higher value
[4] = test system: TRPC4 beta (transient receptor potential cation channel C4), mouse; assay: potentiation of DAMGO EC20 TRPC4 response – cell-based, Fluo-4, HEK293 TRPC4beta/mu-opioid, confirmation (AID 2555;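 active = primary screen hit whose calcium fluorescence ratio, in both repeats, exceeds the weak agonist control mean by 3 SD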); settings: DAMGO EC20, Fluo-4 calcium flux, at 10 µM; stronger effect = higher value
[5] = molecular target: Short transient receptor potential channel 4 (Mus musculus) (UniProt Q9QUQ5); assay: blockers of DAMGO-evoked TRPC4 calcium flux – cell-based, Fluo4, HEK293 TRPC4beta/mu-opioid, confirmation (AID 2636); settings: at 10 µM; stronger effect = higher value
Short transient receptor potential channel 4 (Mus musculus), sequence (Q9QUQ5 whole entry, looked up): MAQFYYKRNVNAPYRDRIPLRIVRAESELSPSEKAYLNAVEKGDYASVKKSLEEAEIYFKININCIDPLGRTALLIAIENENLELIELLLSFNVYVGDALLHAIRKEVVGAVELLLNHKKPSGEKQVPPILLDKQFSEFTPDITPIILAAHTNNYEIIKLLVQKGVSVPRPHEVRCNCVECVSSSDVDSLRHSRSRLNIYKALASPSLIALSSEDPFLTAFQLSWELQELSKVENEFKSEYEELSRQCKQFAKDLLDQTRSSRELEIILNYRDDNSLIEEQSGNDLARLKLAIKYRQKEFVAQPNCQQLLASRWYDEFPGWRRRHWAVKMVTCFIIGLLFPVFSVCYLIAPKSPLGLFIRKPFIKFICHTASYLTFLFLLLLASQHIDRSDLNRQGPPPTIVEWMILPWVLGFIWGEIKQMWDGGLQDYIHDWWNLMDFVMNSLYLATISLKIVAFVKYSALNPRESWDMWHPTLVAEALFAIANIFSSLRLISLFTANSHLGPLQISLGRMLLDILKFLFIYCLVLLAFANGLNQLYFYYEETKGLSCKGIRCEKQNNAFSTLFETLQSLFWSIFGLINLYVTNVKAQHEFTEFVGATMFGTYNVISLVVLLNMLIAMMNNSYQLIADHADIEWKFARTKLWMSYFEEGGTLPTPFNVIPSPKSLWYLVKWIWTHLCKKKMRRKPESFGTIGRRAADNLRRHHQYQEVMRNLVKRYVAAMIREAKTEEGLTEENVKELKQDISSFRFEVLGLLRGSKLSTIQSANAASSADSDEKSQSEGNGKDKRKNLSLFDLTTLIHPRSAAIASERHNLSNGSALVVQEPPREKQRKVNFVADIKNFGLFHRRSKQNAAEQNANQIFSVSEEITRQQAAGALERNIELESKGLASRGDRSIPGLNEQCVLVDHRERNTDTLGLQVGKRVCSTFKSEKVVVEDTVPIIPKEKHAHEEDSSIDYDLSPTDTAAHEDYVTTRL

[6] = molecular target: Short transient receptor potential channel 4 (Mus musculus) (UniProt Q9QUQ5); assay: blockers of DAMGO-evoked TRPC4 calcium flux – cell-based, second round, Fluo4, HEK293 TRPC4beta/mu-opioid, 1 µM, confirmation (AID 2637;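 active = calcium signal ratio cut to more than 3 SD under the fully stimulated control mean yet still positive, in both repeats and the primary screen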); settings: at 1 µM; stronger effect = higher value
[7] = molecular target: Short transient receptor potential channel 4 (Mus musculus) (UniProt Q9QUQ5); assay: calcium entry via TRPC4 opening agents – cell-based, HEK293 TRPC4/mu-opioid, Fluo-4 calcium, dose response (AID 434937;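 active = primary screen activator hit with a dose response curve and TRPC4 channel activation at any tested dose; inactive = no activation, no dose response, or not a primary hit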)
[8] = molecular target: Short transient receptor potential channel 4 (Mus musculus) (UniProt Q9QUQ5); assay: potentiation of DAMGO-evoked TRPC4 calcium signal – cell-based, HEK293 TRPC4/mu-opioid, Fluo-4 calcium, EC20 DAMGO, dose response (AID 434941;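 active = earlier screen potentiator hit that boosts the TRPC4 ion channel at some dose, with a dose response; inactive = no potentiation, no dose response, or not a prior hit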;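 also: calcium entry triggered by an EC20 dose of DAMGO at the co-expressed mu-opioid receptor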)
[9] = molecular target: Short transient receptor potential channel 4 (Mus musculus) (UniProt Q9QUQ5); assay: block of DAMGO-driven TRPC4 calcium entry – cell-based, HEK293 TRPC4/mu-opioid, Fluo-4 calcium, dose response (AID 434942;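 active = primary screen inhibitor hit that blocks the TRPC4 channel at some tested dose, yielding a dose curve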)
[10] = molecular target: Short transient receptor potential channel 6 (Mus musculus) (UniProt Q61143); assay: TRPC6 blockade by TRPC4 inhibitor hits – cell-based, HEK293, membrane potential dye, duplicate, selectivity assay for TRPC4 inhibitor project, confirmation (AID 434948;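 active = active in primary screen and both duplicates, each dropping signal beyond three positive-control SD with fluorescence still positive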); settings: HEK293 TRPC6, membrane potential dye fluorescence, at 10 µM, stimulated with maximal-effect acetylcholine; stronger effect = higher value
Short transient receptor potential channel 6 (Mus musculus), sequence (Q61143 whole entry, looked up): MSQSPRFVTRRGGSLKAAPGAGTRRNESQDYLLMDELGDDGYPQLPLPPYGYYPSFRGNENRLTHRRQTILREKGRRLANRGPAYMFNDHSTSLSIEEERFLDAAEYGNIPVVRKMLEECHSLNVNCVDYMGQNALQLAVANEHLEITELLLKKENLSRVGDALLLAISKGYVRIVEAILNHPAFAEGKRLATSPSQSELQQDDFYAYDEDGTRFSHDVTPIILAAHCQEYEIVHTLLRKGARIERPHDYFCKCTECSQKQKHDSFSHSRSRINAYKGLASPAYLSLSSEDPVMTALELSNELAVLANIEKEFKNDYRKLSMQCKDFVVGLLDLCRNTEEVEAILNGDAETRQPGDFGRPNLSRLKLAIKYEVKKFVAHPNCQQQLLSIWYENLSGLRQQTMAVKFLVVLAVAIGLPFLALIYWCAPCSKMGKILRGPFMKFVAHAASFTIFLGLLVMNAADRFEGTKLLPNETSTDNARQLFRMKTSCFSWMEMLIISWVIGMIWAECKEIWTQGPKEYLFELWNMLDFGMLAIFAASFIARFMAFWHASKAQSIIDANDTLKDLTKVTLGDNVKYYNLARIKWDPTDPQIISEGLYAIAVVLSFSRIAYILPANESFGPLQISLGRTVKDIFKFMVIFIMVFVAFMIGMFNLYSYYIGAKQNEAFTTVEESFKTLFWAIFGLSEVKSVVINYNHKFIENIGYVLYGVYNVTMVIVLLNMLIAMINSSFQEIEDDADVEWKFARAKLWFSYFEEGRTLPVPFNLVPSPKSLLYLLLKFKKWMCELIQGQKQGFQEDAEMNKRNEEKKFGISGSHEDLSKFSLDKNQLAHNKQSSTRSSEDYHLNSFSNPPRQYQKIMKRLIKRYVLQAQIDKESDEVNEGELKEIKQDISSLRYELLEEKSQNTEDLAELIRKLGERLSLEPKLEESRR

[11] = molecular target: Short transient receptor potential channel 6 (Mus musculus) (UniProt Q61143); assay: TRPC6 opening by TRPC4 activator hits – cell-based, HEK293, membrane potential dye, duplicate, selectivity assay for TRPC4 activator project, confirmation (AID 434950;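 active = membrane potential signal rise above negative control mean plus 3 SD in both duplicates, also active in the earlier TRPC4 screen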); settings: HEK293 TRPC6, membrane potential fluorescence, at 10 µM; activation: stronger effect = higher value; outcome: activation
[12] = molecular target: Short transient receptor potential channel 6 (Mus musculus) (UniProt Q61143); assay: positive modulators of mouse TRPC6 channel – HEK293 cells, membrane potential dye, duplicate, selectivity assay for TRPC4 potentiator project, confirmation (AID 434952;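 active = compound raising the membrane signal above positive-control mean plus 3 SD in both repeats, and a primary screen hit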); settings: HEK293 TRPC6, membrane potential dye fluorescence, at 10 µM, maximal acetylcholine added after compound; stronger effect = higher value
[13] = molecular target: Short transient receptor potential channel 4 (Mus musculus) (UniProt Q9QUQ5); assay: calcium flux activators in TRPC4/5HT1a cells, counter-screen for TRPC4 activator project, cell-based, second counter screen, HEK293 TRPC4/5HT1a, Fluo-4 (AID 434977;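 active = calcium signal rise above buffer-control mean plus 5 SD in both duplicates, and also a hit in the primary screen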); settings: Fluo-4 calcium flux, at 10 µM; stronger effect = higher value
[14] = serotonin-gated TRPC4 signal block – cell-based, second counter screen, HEK293 TRPC4/5HT1a, Fluo-4, counter-screen for TRPC4 inhibitor project, confirmation (AID 434978;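 active = primary screen active whose calcium signal fell more than 3 SD beyond the full-serotonin control mean in both duplicate plates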;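 also: serotonin given first at submaximal then at maximal dose after compound preincubation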); settings: Fluo-4 calcium flux, at 10 µM, serotonin added to trigger calcium flux; stronger effect = higher value
[15] = test system: TRPC4 (mouse), co-expressed with 5HT1a in HEK293; assay: enhancement of serotonin-evoked TRPC4 response – cell-based, second counter screen, HEK293 TRPC4/5HT1a, Fluo-4, counter-screen for TRPC4 potentiator project, confirmation (AID 434979;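 active = signal rise over 3 SD above mean of control wells given weak agonist, in both repeats and first screen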); settings: Fluo-4 calcium flux, at 10 µM, serotonin added at its EC20 dose; stronger effect = higher value
[16] = nonspecific calcium rise without TRPC4 – cell-based, HEK293 mu-opioid receptor line, counter-screen for TRPC4 activator project, confirmation (AID 449723;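 active = hit in primary screen, with calcium signal over 5 SD above buffer well mean in both duplicates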;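 also: counter screen cells carry the mu-opioid receptor alone and lack TRPC4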); settings: HEK293 mu-opioid cells, Fluo-4 calcium fluorescence, at 10 µM; stronger effect = higher value
[17] = nonspecific potentiation of DAMGO calcium response – cell-based, HEK293 mu-opioid receptor line, counter-screen for TRPC4 allosteric potentiator project, confirmation (AID 449724;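 active = calcium signal rise more than 3 SD above the low-dose agonist control mean, in both duplicate plates and the primary screen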); settings: HEK293 mu-opioid receptor cells, Fluo-4 calcium flux, at 10 µM, compound added before EC20 DAMGO stimulus; stronger effect = higher value

CCN1CCN(c2ccc(S(=O)(=O)N3CCCCC3)cc2NC(=O)COc2cc(C)ccc2Cl)CC1
active: potentiation [4] 16% | potentiation [15] 17.8%
inactive: outcome [1] | outcome [2] | outcome [3] | outcome [5] | outcome [6] | outcome [7] | outcome [8] | outcome [9] | outcome [10] | outcome [11] | outcome [12] | outcome [13] | outcome [14] | outcome [16] | outcome [17]

CC(=O)Nc1ccc(S(=O)(=O)N2CCN(CCCOc3cc(C)ccc3C)CC2)cc1
active: potentiation [4] 24%
inactive: outcome [1] | outcome [2] | outcome [3] | outcome [5] | outcome [6] | outcome [7] | outcome [8] | outcome [9] | outcome [10] | outcome [11] | outcome [12] | outcome [13] | outcome [14] | outcome [15] | outcome [16] | outcome [17]

Cn1c(N2CCC(C(N)=O)CC2)nc2c1c(=O)n(Cc1ccc(Br)cc1)c(=O)n2C
inactive: outcome [1] | outcome [2] | outcome [3] | outcome [4] | outcome [5] | outcome [6] | outcome [7] | outcome [8] | outcome [9] | outcome [10] | outcome [11] | outcome [12] | outcome [13] | outcome [14] | outcome [15] | outcome [16] | outcome [17]

CCOC(=O)CSc1nc2ccccc2c(=O)n1C1CCCC1
inactive: outcome [1] | outcome [2] | outcome [3] | outcome [4] | outcome [5] | outcome [6] | outcome [7] | outcome [8] | outcome [9] | outcome [10] | outcome [11] | outcome [12] | outcome [13] | outcome [14] | outcome [15] | outcome [16] | outcome [17]

COC(=O)C1=C(C)NC2=C(C(=O)c3ccccc32)C1c1ccc(-c2ccc(C(=O)O)cc2)o1 (stereo not given)
inactive: outcome [1] | outcome [2] | outcome [3] | outcome [4] | outcome [5] | outcome [6] | outcome [7] | outcome [8] | outcome [9] | outcome [10] | outcome [11] | outcome [12] | outcome [13] | outcome [14] | outcome [15] | outcome [16]
active: activation [17] 1780%

Cc1ccc(C)n1-c1ncc(Br)cn1
inactive: outcome [1] | outcome [2] | outcome [3] | outcome [5] | outcome [6] | outcome [7] | outcome [8] | outcome [9] | outcome [10] | outcome [11] | outcome [12] | outcome [13] | outcome [14] | outcome [16] | outcome [17]
active: potentiation [4] 10% | potentiation [15] 31.9%

CCc1nc2ccccc2n1Cc1ccc(F)cc1
inactive: outcome [1] | outcome [2] | outcome [3] | outcome [4] | outcome [5] | outcome [6] | outcome [7] | outcome [8] | outcome [9] | outcome [10] | outcome [11] | outcome [12] | outcome [13] | outcome [14] | outcome [15] | outcome [16] | outcome [17]

FC(F)(F)COc1nc(N2CCCCC2)nc(N2CCNCC2)n1
inactive: outcome [1] | outcome [2] | outcome [3] | outcome [4] | outcome [5] | outcome [6] | outcome [7] | outcome [8] | outcome [9] | outcome [10] | outcome [11] | outcome [12] | outcome [13] | outcome [14] | outcome [15] | outcome [16] | outcome [17]

Cc1nnc(Sc2cc(NCCCO)c([N+](=O)[O-])c3nonc23)s1
active: inhibition [5] 84%
inactive: outcome [1] | outcome [2] | outcome [3] | outcome [4] | outcome [6] | outcome [7] | outcome [8] | outcome [9] | outcome [10] | outcome [11] | outcome [12] | outcome [13] | outcome [14] | outcome [15] | outcome [16] | outcome [17]

CCC(CC)c1nnc(NC(=O)c2c(C)nn(Cc3ccccc3Cl)c2C)s1
inactive: outcome [1] | outcome [2] | outcome [3] | outcome [4] | outcome [5] | outcome [6] | outcome [7] | outcome [8] | outcome [9] | outcome [10] | outcome [11] | outcome [12] | outcome [13] | outcome [14] | outcome [16] | outcome [17]
active: potentiation [15] 36.2%

CC(C)Cc1nc(N2CCN(C(=O)C(C)C)CC2)c(C#N)c2c1CCC2
inactive: outcome [1] | outcome [2] | outcome [3] | outcome [5] | outcome [6] | outcome [7] | outcome [8] | outcome [9] | outcome [10] | outcome [11] | outcome [12] | outcome [13] | outcome [14] | outcome [15] | outcome [16] | outcome [17]
active: potentiation [4] 33%

O=C(Nc1ccc2c(c1)OCO2)c1cnn2cccnc12
inactive: outcome [1] | outcome [2] | outcome [3] | outcome [5] | outcome [6] | outcome [7] | outcome [8] | outcome [9] | outcome [10] | outcome [11] | outcome [12] | outcome [13] | outcome [14] | outcome [16] | outcome [17]
active: potentiation [4] 38% | potentiation [15] 48.5%

CCCCN(C)CCNC(=O)c1c[nH]c2ccc(S(=O)(=O)N(CC)CC)cc2c1=O
inactive: outcome [1] | outcome [2] | outcome [3] | outcome [5] | outcome [6] | outcome [7] | outcome [8] | outcome [9] | outcome [10] | outcome [11] | outcome [12] | outcome [13] | outcome [14] | outcome [16] | outcome [17]
active: potentiation [4] 46% | potentiation [15] 26.4%

CCCN1Cc2cccc(C(=O)N3CCN(c4cc(Cl)ccc4C)CC3)c2C1=O
active: potentiation [4] 81% | potentiation [15] 49.8%
inactive: outcome [1] | outcome [2] | outcome [3] | outcome [5] | outcome [6] | outcome [7] | outcome [8] | outcome [9] | outcome [10] | outcome [11] | outcome [12] | outcome [13] | outcome [14] | outcome [16] | outcome [17]

O=C(NCC(c1ccco1)N1CCc2ccccc2C1)c1ccc(F)cc1 (stereo not given)
inactive: outcome [1] | outcome [2] | outcome [3] | outcome [4] | outcome [5] | outcome [6] | outcome [7] | outcome [8] | outcome [9] | outcome [10] | outcome [11] | outcome [12] | outcome [13] | outcome [14] | outcome [15] | outcome [16] | outcome [17]
